The record followed here is PubChem BioAssay (NCATS).

Results filed as inconclusive are left out. Where a call stands in place of a potency, no number is given. Calls of active or inactive are those of the source. Calls come from the whole dose curve; as a rule, active = well fitted inhibition curve with a large enough effect; inconclusive = small, poorly fitted or top-dose-only effect; inactive = flat fitted curve, though single readings scatter.
Potency is the fitted concentration of half-maximal effect.

In the first assay the test system is HB3. The assay can be described thus: qHTS profiling for inhibitors of Plasmodium falciparum proliferation (AID 504749). Note: nearly all actives have a fitted effect of over 60% in size. Particulars: P. falciparum in erythrocytes, SYBR Green DNA, 72 h; series mostly up to 28.7 µM. The method, boiled down:
(§1)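 In a 72 h erythrocytic culture (37 C, humidified, 5% CO2) at 2.5% hematocrit and 0.3% starting parasitemia, compounds were tested; SYBR Green I in detergent lysis buffer stained parasite DNA overnight.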
For orientation: In qHTS, concentration-response curves come from the screen itself.
As to `NCC(=O)CCC(=O)O`, the Potency entry is “inactive”.
Consider `CSc1ccc2c(c1)N(CCC1CCCCN1C)c1ccccc1S2` (centres undefined), for which the Potency entry was “inactive”.
Same read-out and setting: in the case of `COCCOC(=O)C1=C(C)NC(C)=C(C(=O)OC/C=C/c2ccccc2)C1c1cccc([N+](=O)[O-])c1` (centres undefined) it was 11.2 µM (active).
For `CNCCC(Oc1ccc(C(F)(F)F)cc1)c1ccccc1` (centres undefined), the Potency entry is “inactive”.
Still for that read-out and setting: in the case of `CN(C)CCCN1c2ccccc2Sc2ccc(Cl)cc21` it was “inactive”; in that of `CC(CN1c2ccccc2Sc2ccccc21)N(C)C` (centres undefined), “inactive”.
On the same count and under the same terms, the entry for `OCc1cc(C(O)CNCCCCCCOCCCCc2ccccc2)ccc1O` (centres undefined) is “inactive”; for `NC1CCN(c2cccc(Cl)n2)CC1` it is “inactive”.
Regarding `CNC(=O)Oc1ccc2c(c1)[C@]1(C)CCN(C)[C@@H]1N2C`, the Potency was 2 µM (active).
On the same count and under the same terms, in the case of `C#CCN(C)Cc1ccccc1` it was “inactive”; in that of `CCOC(CN1CCN(CC(C)C(=O)c2ccccc2)CC1)c1ccccc1` (centres undefined), “inactive”.
Still for that read-out and setting: in the case of `NC(=O)N/N=C/c1ccc([N+](=O)[O-])o1` it was 11.2 µM (active).
Still for that read-out and setting: in the case of `O=C1c2c(O)cccc2Cc2cccc(O)c21` it was “inactive”; in that of `c1ccc(CN(CC2=NCCN2)c2ccccc2)cc1`, “inactive”.
For `CSc1ccc2c(c1)C(N1CCN(C)CC1)Cc1ccccc1S2` (centres undefined), the Potency result is “inactive”.
Still for that read-out and setting: the entry for `CN(C)CCN(Cc1ccccc1)c1ccccn1` is “inactive”; for `CCCCN1CCCC[C@H]1C(=O)Nc1c(C)cccc1C` it is “inactive”.
Same read-out and setting: the entry for `CN1CCCCC1CCN1c2ccccc2Sc2ccc(S(C)=O)cc21` (centres undefined) is “inactive”; for `CCN(CC)CCNC(=O)c1c(C)[nH]c(/C=C2\C(=O)Nc3ccc(F)cc32)c1C` it is 8.91 µM (active); for `CCN(CC)CCNC(C(=O)OCCC(C)C)c1ccccc1` (centres undefined) it is “inactive”.
Still for that read-out and setting: the entry for `CNCCCC1c2ccccc2C=Cc2ccccc21` is “inactive”.
`CN1CCC[C@@H]1Cc1c[nH]c2ccc(CCS(=O)(=O)c3ccccc3)cc12`: the Potency result was “inactive”.
As for `CCCn1cnc2c1c(=O)n(CCCCC(C)=O)c(=O)n2C`, the Potency entry is “inactive”.
Consider `Cc1c(O)cccc1C(=O)N[C@@H](CSc1ccccc1)[C@H](O)CN1C[C@H]2CCCC[C@H]2C[C@H]1C(=O)NC(C)(C)C`, for which the Potency is 10 µM (active).
For `CN1CCN(C2Cc3ccccc3Sc3ccc(Cl)cc32)CC1` (centres undefined), the Potency result was “inactive”.
Same read-out and setting: in the case of `CCOc1nc2cccc(C(=O)O)c2n1Cc1ccc(-c2ccccc2-c2nn[nH]n2)cc1` it was “inactive”.

Another assay has as its system ICS. The description is as above. Particulars: P. falciparum in erythrocytes, SYBR Green DNA, 72 h; series mostly up to 28.7 µM. In short, it runs like this: as §1
For `NCC(=O)CCC(=O)O`, the Potency result was “inactive”.
On the same count and under the same terms, in the case of `Oc1ccc(C(O)CNCCCCCCNCC(O)c2ccc(O)c(O)c2)cc1O` (centres undefined) it was 6.31 µM (active); in that of `CSc1ccc2c(c1)N(CCC1CCCCN1C)c1ccccc1S2` (centres undefined), 10 µM (active).
Turning to `COc1ccc2[nH]c(S(=O)Cc3ncc(C)c(OC)c3C)nc2n1` (centres undefined), the Potency is 7.94 µM (active).
On the same count and under the same terms, in the case of `COCCOC(=O)C1=C(C)NC(C)=C(C(=O)OC/C=C/c2ccccc2)C1c1cccc([N+](=O)[O-])c1` (centres undefined) it was 11.2 µM (active); in that of `CNCCC(Oc1ccc(C(F)(F)F)cc1)c1ccccc1` (centres undefined), 7.94 µM (active); in that of `CN(C)CCCN1c2ccccc2Sc2ccc(Cl)cc21`, 4.47 µM (active).
`CC(CN1c2ccccc2Sc2ccccc21)N(C)C` (centres undefined): the Potency entry is “inactive”.
With `OCCN1CCN(CCCN2c3ccccc3Sc3ccc(Cl)cc32)CC1`, the Potency was 3.98 µM (active).
The same measure, in the same setting: the entry for `NC1CCN(c2cccc(Cl)n2)CC1` is “inactive”.
As for `C#CCN(C)Cc1ccccc1`, the Potency result was “inactive”.
On to `NC(=O)N/N=C/c1ccc([N+](=O)[O-])o1`, for which the Potency was 11.2 µM (active).
Still for that read-out and setting: in the case of `O=C1c2c(O)cccc2Cc2cccc(O)c21` it was “inactive”.
On the same count and under the same terms, in the case of `[Cl][In]([Cl])[Cl]` it was 2.51 µM (active); in that of `CSc1ccc2c(c1)C(N1CCN(C)CC1)Cc1ccccc1S2` (centres undefined), 8.91 µM (active).
Same read-out and setting: in the case of `CCCCN1CCCC[C@H]1C(=O)Nc1c(C)cccc1C` it was “inactive”; in that of `CN1CCCCC1CCN1c2ccccc2Sc2ccc(S(C)=O)cc21` (centres undefined), 5.01 µM (active).
For the compound `CCN(CC)CCNC(=O)c1c(C)[nH]c(/C=C2\C(=O)Nc3ccc(F)cc32)c1C`, the Potency is 3.98 µM (active).
Same read-out and setting: in the case of `CC(C)(C)C(=O)C(Oc1ccc(Cl)cc1)n1ccnc1` (centres undefined) it was 12.6 µM (active).
The same measure, in the same setting: the figure for `CCN(CC)CCNC(C(=O)OCCC(C)C)c1ccccc1` (centres undefined) is 5.62 µM (active); for `CN1CCC[C@@H]1Cc1c[nH]c2ccc(CCS(=O)(=O)c3ccccc3)cc12` it is 7.08 µM (active).
Still for that read-out and setting: the figure for `Cc1c(O)cccc1C(=O)N[C@@H](CSc1ccccc1)[C@H](O)CN1C[C@H]2CCCC[C@H]2C[C@H]1C(=O)NC(C)(C)C` is 4.47 µM (active); for `CN1CCN(C2Cc3ccccc3Sc3ccc(Cl)cc32)CC1` (centres undefined) it is 12.6 µM (active).
